HttQ103 aggreg – inhibitors of mutant huntingtin aggregate formation in PC12 cells | PC12 HttQ103-GFP aggregates, Acumen cytometry, 40 h | Potency, µM (top dose mostly 46.1 µM), usual class: inhibitors | 220,000 tested, 1.1% active | AID 1688; note: nearly all actives have a fitted effect of over 60% in size
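Quantitative HTS on tebufenozide-induced (100 nM) PC12 cells stably expressing polyQ103 Huntingtin exon 1–GFP. Reduction of bright GFP aggregates, detected by laser scanning cytometry after lysis, identified actives across the titration.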
IMPase Li inh – IMPase inhibition in cells with lithium potentiation; CHO-M1 cells, IP1 TR-FRET (IP-One), carbachol + lithium; 210,000 tested, 0.35% active; AID 1457; Potency, µM (series often up to 59.4 µM), most hits filed as inhibitors;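 note: IP1 builds up when IMPase is blocked and the TR-FRET signal falls; nearly all actives have a fitted effect of over 50% in size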
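Lithium-sensitised IP1 accumulation assay; M1-expressing CHO cells treated 30 min at 37C with compound. Competitive antibody detection by time-resolved FRET followed a 10 min room-temperature lysis step.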
PNC assembly inh – perinucleolar compartment assembly inhibition; activity change (PNC), negative = inhibition, % at 10 µM; AID 2417; PC3M PTB-GFP, PNC prevalence imaging, 16 h; hits give low values; 140,000 tested, 3.1% active;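 active = readout at or below -70, meaning at least 70% loss of cells showing the perinucleolar compartment, a nuclear body marking cancer cells; inconclusive = readout between -30 and a set limit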
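Read-out is percentage of cells bearing a perinucleolar compartment, from automated 20x imaging of fixed, Hoechst-stained PC3M PTB-GFP cells. Cells were seeded 4 h, then exposed 16 h to compound (23 nl of library stock) in duplicate plates.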
HTT cytoprotect – Huntington cell model cytoprotection by ATP luminescence. PC12 HTT-Q103 induced, cytoprotection, ATP luminescence, 40 h. Potency, µM (titrated, usually from 56.4 µM), actives largely listed as activators. 230,000 tested, 0.14% active. AID 1471; note: nearly all actives have a fitted effect of over 45% in size
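Stable PC12 Q103-GFP cells in serum-supplemented, phenol red-free DMEM; induction by tebufenozide at 100 nM final; compound dose series; cell viability quantified luminescently from ATP.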
IMPase inh – IMPase inhibition in cells; CHO-M1 cells, IP1 accumulation, HTRF TR-FRET ratio; 120,000 tested, under 10 active; inhibition (IP1 accumulation), % at 46.1 µM; P97697; active = well fitted curve in the direction sought with a large enough effect in the signal ratio, not every such curve was filed as active; inconclusive = small, poorly fitted or top-dose-only effect, or a change in a side signal; inactive = no such curve, though single readings can be large or run the other way; the % refers to the signal ratio;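 note: cells stimulated with carbachol in lithium chloride buffer; higher means more IMPase inhibition seen as more IP1 and lower FRET ratio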
Target sequence (P97697 whole entry, looked up): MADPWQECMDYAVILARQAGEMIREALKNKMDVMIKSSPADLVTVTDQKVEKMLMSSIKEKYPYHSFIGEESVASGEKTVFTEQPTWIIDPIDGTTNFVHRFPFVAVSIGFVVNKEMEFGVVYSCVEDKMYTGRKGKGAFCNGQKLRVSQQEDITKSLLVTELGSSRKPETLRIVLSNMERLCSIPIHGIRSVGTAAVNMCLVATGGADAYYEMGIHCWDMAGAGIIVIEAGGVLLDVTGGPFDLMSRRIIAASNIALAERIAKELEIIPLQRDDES
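Cellular IMPase inhibition is scored as a rise in cytosolic IP1, detected by competitive TR-FRET between d2-labelled IP1 and a europium anti-IP1 antibody. M1-expressing CHO cells were stimulated with carbachol for 30 min at 37C, with lithium (50 mM LiCl) present in the buffer.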
NPSR antag – blocks cAMP signaling of the human neuropeptide S receptor; Q6W5P4; CHO-NPSR cells, cAMP TR-FRET, antagonist mode; Potency, µM (titrated, usually from 38.3 µM), most hits filed as inhibitors; 220,000 tested, 1% active; AID 1461; note: nearly all actives have a fitted effect of over 50% in size
Numbers stand for hits; 0 = inactive; ? = inconclusive; - = no result shown; [ ] = dose if it differs, or a comment. Hits are enriched below; roughly 3.4% of the tested compounds scored in any of these assays. Unless noted, calls come from the whole dose curve; as a rule, active = well fitted curve in the direction sought with a large enough effect; inconclusive = small, poorly fitted or top-dose-only effect, or another doubt; inactive = no such curve, though single readings can be large; an effect the other way counts as inactive or inconclusive.

SMILES | HttQ103 aggreg | IMPase Li inh | PNC assembly inh | HTT cytoprotect | IMPase inh | NPSR antag
O=C(Nc1ccon1)c1sc2cc(F)ccc2c1Cl | 0 | 0 | -100 | 0[0.074 µM] | 0 | 0
O=C(N/N=C\c1cn[nH]c1-c1ccccc1)c1ccc([N+](=O)[O-])cc1 | 0 | 0 | 0 | - | - | 0
O=C(COC(=O)c1cnccn1)c1ccc(OC(=O)c2ccccc2)cc1 | 0 | 0 | -126 | 0[10 µM] | 0 | 0
O=C(c1cn(-c2ccccc2)nc1-c1cccs1)N1CCN(c2ccccc2)CC1 | ? | 0 | -83 | 0 | 0 | 0
Cc1ccc(Cc2cnc(NC(=O)C3Cc4ccc(C)cc4C(=O)O3)s2)cc1 (stereo not drawn) | - | - | - | - | 0 | -
O=C(CN1CC(=O)Oc2ccccc21)NCc1ccco1 | ? | 0 | 0 | 0[0.074 µM] | 0 | 0
CCOc1ccc(C(=O)c2cc([N+](=O)[O-])ccc2N2CCOCC2)cc1 | 0 | 0 | ? | - | - | 0
Cc1ccc2nc(Nc3ccccc3)c(/C=N/O)c(=O)n2c1 | 0 | 0 | -100 | 0[10 µM] | 0 | 0
COc1ccc(CCNC(=O)C2CCN(S(=O)(=O)c3ccc(Cl)cc3)CC2)cc1OC | 0 | 0 | -100 | 0[10 µM] | 0 | 0
COc1cc2nc(N3CCN(C(=O)OCc4ccccc4)C(C(=O)NC(C)(C)C)C3)nc(N)c2cc1OC (stereo not drawn) | - | 0 | - | - | - | 13µM
Cc1ccc(S(=O)(=O)N2CCC(C(=O)O)CC2)cc1 | 0[9.22 µM] | 0 | - | 0[10 µM] | - | 0
COC(=O)c1c(C(C)=O)c(C)n(C)c1C | 0[9.22 µM] | - | - | 0[10 µM] | - | 0
Cc1ccc(C(=O)c2cc([N+](=O)[O-])ccc2N2CCOCC2)cc1 | 0 | 0 | -96 | 0[10 µM] | - | 0
Cc1c(NC(=O)c2ccc3c(c2)C(=O)N(CC2CCCO2)C3=O)cccc1C(=O)O (stereo not drawn) | 0 | 0 | -81 | 0[10 µM] | 0 | 0
N#Cc1c(-c2ccccc2)nc(SCC(=O)Nc2ccccc2F)[nH]c1=O | 0 | 10µM | 0 | - | - | 0
COC(=O)c1ccc2c(=O)n(CCCN3CCOCC3)c(=S)[nH]c2c1 | 0 | 0 | 0 | 0 | 0 | 0
N#Cc1ccccc1NC(=O)Nc1ccc(Cl)cc1 | 0 | 0 | -109 | 0 | 0 | 0
Cc1ccc(N=Cc2c(C)[nH]n(-c3nc4ccccc4[nH]3)c2=O)cc1 | 0 | 0 | -81 | - | - | 0
O=C(Nc1nc(-c2cccs2)c(C(=O)C(F)(F)F)s1)c1ccco1 | 0 | 10µM | - | 0 | - | 10µM
S=C(NCCc1ccccc1)Nc1cccc2cnccc12 | 3.5µM | 0 | - | 0[10 µM] | - | 0
CCCCN(CCCC)S(=O)(=O)c1ccc(SCC(=O)OCC)c([N+](=O)[O-])c1 | 0[9.22 µM] | 0 | -87 | 0 | 0 | 0
O=C(O)c1cccc(NCc2ccncc2)c1 | 0[9.22 µM] | 0 | -81 | 0 | 0 | 0
O=C(O)c1ccc(CS(=O)c2cccc(C(F)(F)F)c2)o1 (stereo not drawn) | 13µM | 0 | 0 | 0[0.074 µM] | 0 | 0
Cc1onc(-c2ccccc2Cl)c1C(=O)N1CCN(c2nc3ccccc3s2)CC1 | 0 | 0 | -113 | 0 | 0 | 0
O=c1c2sccc2nc(SCc2ccc([N+](=O)[O-])cc2)n1Cc1ccccn1 | 0 | 0 | -84.3 | 0[10 µM] | - | 0
SMILES | HttQ103 aggreg | IMPase Li inh | PNC assembly inh | HTT cytoprotect | IMPase inh | NPSR antag
CC(C)N1C(=O)/C(=C\c2nc3ccccc3c(=O)n2-c2ccccc2)c2ccccc21 | ? | 0 | ? | - | - | 0
COc1ccc(CNc2nc(-c3ccccc3OC)nc3ccccc23)c(OC)c1 | - | 0 | - | 0 | - | -
COC(=O)c1ccc2c(=O)n3c(nc2c1)SCC(c1ccccc1)=N3 | 0 | 10µM | 0 | 0 | 0 | ?
CCOC(=O)c1cccc2c1-c1ccccc1/C2=N/O | 0 | 0 | ? | 0 | 0 | 0
Cc1ccc(-c2csc(NC(=O)CSC3=NCCS3)n2)cc1 | 0 | 0 | 0 | 0[1.9 µM] | 0 | ?
S=C1Cc2ccccc2N1 | 0[9.22 µM] | - | - | 1.3µM | - | 0
CC(=O)c1cccc(NC(=O)NNC(=O)c2ccc(Cl)cc2Cl)c1 | 11µM | 0 | - | 0 | - | 0
COc1cc(/C=N/Nc2nn3cnnc3c3ccccc23)ccc1O | 0 | 0 | 0 | 0 | ? | 0
CCN(CC)c1ccc2cc(-c3nc4ccccc4[nH]3)c(=O)oc2c1 | 0.32µM | 0 | -104 | 0[10 µM] | 0 | ?

Assay outcomes from PubChem.
